Test results from PubChem BioAssay (EPA / NIEHS).
Records with an inconclusive call do not appear. The source made the active and inactive calls. Rule for the calls, unless noted: active = hit-call score of the fitted dose curve at least 0.9, where 1 is the maximum; inactive = score below 0.9.

Tests used:
[1] = molecular target: Retinoic acid receptor RXR-alpha (Homo sapiens) (UniProt P19793); experiment: ATG_RXRa_TRANS: Attagene TRANS-FACTORIAL HepG2 Assay for human Retinoid X Receptor alpha (RXRa) (AID 2283012; active = hit-call score of the fitted dose curve at least 0.9, where 1 is the maximum)
Chain of Retinoic acid receptor RXR-alpha (Homo sapiens) (P19793 whole entry, looked up, the tested form may be a part): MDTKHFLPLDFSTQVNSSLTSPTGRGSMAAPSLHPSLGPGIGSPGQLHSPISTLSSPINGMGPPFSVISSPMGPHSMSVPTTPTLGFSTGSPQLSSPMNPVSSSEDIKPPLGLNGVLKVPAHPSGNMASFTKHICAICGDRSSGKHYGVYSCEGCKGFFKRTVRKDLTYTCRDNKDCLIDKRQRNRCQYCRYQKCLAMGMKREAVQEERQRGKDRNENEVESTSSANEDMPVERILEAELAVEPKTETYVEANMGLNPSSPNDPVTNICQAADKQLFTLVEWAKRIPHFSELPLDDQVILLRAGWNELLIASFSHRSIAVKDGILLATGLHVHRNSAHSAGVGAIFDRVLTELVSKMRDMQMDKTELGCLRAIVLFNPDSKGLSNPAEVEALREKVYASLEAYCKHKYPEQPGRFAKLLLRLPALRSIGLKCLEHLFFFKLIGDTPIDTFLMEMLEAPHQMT
How it was run: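 Read-out: fluorescent reporter-transcript fragments quantified by capillary electrophoresis after RT-PCR. Transiently transfected HepG2 cells carrying GAL4-UAS reporters and NR-GAL4 chimeras were exposed to chemical for 24 h; activity scored as increase over DMSO.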

[2] = molecular target: human Thyroid Receptor alpha (THRa1), THRA (gene 7067) (UniProt P10827); experiment: ATG_THRa1_TRANS: Attagene TRANS-FACTORIAL HepG2 Assay for human Thyroid Receptor alpha (THRa1) (AID 2283014; active = hit-call score of the fitted dose curve at least 0.9, where 1 is the maximum)
Chain of human Thyroid Receptor alpha (THRa1), THRA (gene 7067) (P10827 whole entry, looked up, the tested form may be a part): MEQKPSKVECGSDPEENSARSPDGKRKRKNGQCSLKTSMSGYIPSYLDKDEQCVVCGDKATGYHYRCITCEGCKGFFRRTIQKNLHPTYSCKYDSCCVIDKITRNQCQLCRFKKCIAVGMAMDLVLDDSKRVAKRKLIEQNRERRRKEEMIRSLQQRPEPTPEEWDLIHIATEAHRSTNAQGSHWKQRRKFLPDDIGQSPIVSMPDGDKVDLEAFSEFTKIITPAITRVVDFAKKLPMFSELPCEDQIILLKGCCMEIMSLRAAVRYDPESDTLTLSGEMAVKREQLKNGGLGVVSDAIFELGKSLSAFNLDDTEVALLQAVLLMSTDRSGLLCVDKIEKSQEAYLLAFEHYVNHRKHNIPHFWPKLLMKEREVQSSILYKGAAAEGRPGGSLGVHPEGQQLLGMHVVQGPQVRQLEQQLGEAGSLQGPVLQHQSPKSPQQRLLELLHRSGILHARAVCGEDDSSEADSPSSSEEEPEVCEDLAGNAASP
How it was run: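 HepG2 cells transiently transfected with multiplexed GAL4-UAS reporter units for exogenous chimeric THRa1-Gal4; reporter mRNA measured 24 h after dosing by RT-PCR, 6-FAM labelling, HpaI digestion and capillary electrophoresis. Gain-of-signal fitted versus DMSO baseline.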

[3] = read-out: E-selectin (Homo sapiens) (UniProt P16581); experiment: BSK_3C_Eselectin: BioMAP Diversity Plus: 3C Assay for Eselectin Biomarker Activity (AID 2283015); conditions: primary human endothelial cells (HUVEC); actives raise or lower the signal
How it was run: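 Primary human umbilical vein endothelial cells (3C system) were dosed with chemical and cell-surface E-selectin measured by ELISA 24 h later. Bidirectional curve fitting used DMSO as negative control and baseline.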

[4] = read-out: Interleukin-1 alpha (IL1a), IL1A (gene 3552); experiment: BSK_BE3C_IL1a: BioMAP Diversity Plus: BE3C Assay for Interleukin-1 alpha (IL1a) Biomarker Activity (AID 2283016); conditions: primary human bronchial epithelial cells; actives raise or lower the signal
How it was run: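 ELISA read-out of IL-1a from human lung bronchial epithelial primary cells, 24 h post-dose. Gain or loss of signal fitted relative to DMSO negative control.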

[5] = read-out: Monocyte Chemoattractant Protein-1 (MCP1), CCL2 (gene 6347); experiment: BSK_3C_MCP1: BioMAP Diversity Plus: 3C Assay for Monocyte Chemoattractant Protein-1 (MCP1) Biomarker Activity (AID 2283017); conditions: primary human endothelial cells (HUVEC); actives raise or lower the signal
How it was run: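 Primary human umbilical vein endothelial cells (3C system) were exposed to test chemical for 24 h, after which MCP-1 was quantified by ELISA. Activity was fitted bidirectionally against DMSO as negative control and baseline.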

[6] = read-out: Monocyte Chemoattractant Protein-1 (MCP1), CCL2 (gene 6347); experiment: BSK_4H_MCP1: BioMAP Diversity Plus: 4H Assay for Monocyte Chemoattractant Protein-1 (MCP1) Biomarker Activity (AID 2283018); conditions: primary human endothelial cells (HUVEC); actives raise or lower the signal
How it was run: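 HUVEC primary cells, 24 h post-dose, MCP-1 by ELISA. Gain or loss of signal fitted bidirectionally vs DMSO baseline. Cytotoxicity: SRB stain (0.1% after 10% TCA fixation), read 560 nm, parallel cultures.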

[7] = read-out: Human Leukocyte Antigen - DR isotype (HLADR), HLA-DRA (gene 3122); experiment: BSK_3C_HLADR: BioMAP Diversity Plus: 3C Assay for Human Leukocyte Antigen - DR isotype (HLADR) Biomarker Activity (AID 2283019); conditions: primary human endothelial cells (HUVEC); actives raise or lower the signal
How it was run: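 Primary human umbilical vein endothelial cells (3C system) were dosed with compound and cell-surface HLA-DR was quantified by ELISA at 24 h. Activity was fitted bidirectionally against DMSO as negative control and baseline.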

[8] = read-out: Interleukin-8 (IL8), CXCL8 (gene 3576); experiment: BSK_3C_IL8: BioMAP Diversity Plus: 3C Assay for Interleukin-8 (IL8) Biomarker Activity (AID 2283020); conditions: primary human endothelial cells (HUVEC); actives raise or lower the signal
How it was run: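 HUVEC, 3C stimulation; 24 h compound exposure; IL-8 read by ELISA; gain or loss of signal fitted relative to DMSO control.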

[9] = molecular target: human Vitamin D Receptor (VDR), VDR (gene 7421) (UniProt P11473); experiment: ATG_VDR_TRANS: Attagene TRANS-FACTORIAL HepG2 Assay for human Vitamin D Receptor (VDR) (AID 2283022; active = hit-call score of the fitted dose curve at least 0.9, where 1 is the maximum)
Chain of human Vitamin D Receptor (VDR), VDR (gene 7421) (P11473 whole entry, looked up, the tested form may be a part): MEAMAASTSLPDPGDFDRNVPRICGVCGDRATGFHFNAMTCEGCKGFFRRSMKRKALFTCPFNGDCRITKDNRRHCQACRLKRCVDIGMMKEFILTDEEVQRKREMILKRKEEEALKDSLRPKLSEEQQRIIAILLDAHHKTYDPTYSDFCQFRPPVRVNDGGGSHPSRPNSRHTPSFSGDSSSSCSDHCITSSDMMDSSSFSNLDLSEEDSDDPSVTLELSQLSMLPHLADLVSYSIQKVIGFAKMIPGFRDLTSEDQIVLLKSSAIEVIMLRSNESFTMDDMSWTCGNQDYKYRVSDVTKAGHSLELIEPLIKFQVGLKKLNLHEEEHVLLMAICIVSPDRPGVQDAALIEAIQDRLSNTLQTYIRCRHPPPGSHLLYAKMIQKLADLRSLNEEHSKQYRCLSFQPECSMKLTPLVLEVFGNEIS
How it was run: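 HepG2 cells were transiently transfected with multiple GAL4-UAS reporter units, so signal reflects exogenous chimeric receptor-Gal4 activity. After 24 h compound exposure, reporter mRNA was measured by RT-PCR, fluorescent labelling and capillary electrophoresis, fitted for gain of signal versus DMSO.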

[10] = read-out: Matrix Metallopeptidase 1 (MMP1), MMP1 (gene 4312); experiment: BSK_BE3C_MMP1: BioMAP Diversity Plus: BE3C Assay for Matrix Metallopeptidase 1 (MMP1) Biomarker Activity (AID 2283024); conditions: primary human bronchial epithelial cells; actives raise or lower the signal
How it was run: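 ELISA read-out of MMP1 in human lung bronchial epithelial primary cultures, 24 h post-dose; bidirectional curve fit vs DMSO baseline, gain or loss of signal scored.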

[11] = BSK_3C_Vis: BioMAP Diversity Plus: 3C Assay for Morphology Visualization (AID 2283025); conditions: primary human endothelial cells (HUVEC);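 note: fitted both ways so gain or loss versus DMSO counts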;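 for AC50: light microscopy image of cell morphology used as background control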
How it was run: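 HUVEC, 3C system; light microscopy of morphology at 24 h post-dose. Bidirectional fit vs DMSO baseline. Secondary readout, background-control function.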

[12] = read-out: Pselectin, SELP (gene 6403); experiment: BSK_4H_Pselectin: BioMAP Diversity Plus: 4H Assay for Pselectin Biomarker Activity (AID 2283026); conditions: primary human endothelial cells (HUVEC); actives raise or lower the signal
How it was run: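 HUVEC, 24 h chemical exposure; P-selectin read by ELISA. Bidirectional curve fit vs DMSO baseline; gain or loss of signal scored.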

[13] = BSK_4H_SRB: Viability Assessment in the BioMAP Diversity Plus: 4H Assay (AID 2283027); conditions: primary human endothelial cells (HUVEC);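 note: cells exposed to compound for 24 h before staining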;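 for AC50: curves fitted both ways versus DMSO so AC50 may be loss or gain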
How it was run: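 HUVEC, 24 h post-dose; 10% TCA fix, 0.1% SRB stain, A560 nm. Total protein = overt cytotoxicity, parallel to biomarker read. Bidirectional fit vs DMSO baseline.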

[14] = BSK_BE3C_SRB: Viability Assessment in the BioMAP Diversity Plus: BE3C Assay (AID 2283028); conditions: primary human bronchial epithelial cells;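 for AC50: fitted both ways so AC50 may mark signal gain or loss versus DMSO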
How it was run: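 Human primary bronchial epithelial cells were exposed to test chemicals for 24 h. Total protein in parallel cultures was then measured by staining with 0.1% sulforhodamine B after 10% TCA fixation, with absorbance read at 560 nm. Activity was fitted bidirectionally against DMSO.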

[15] = read-out: Thrombomodulin, THBD (gene 7056); experiment: BSK_3C_Thrombomodulin: BioMAP Diversity Plus: 3C Assay for Thrombomodulin Biomarker Activity (AID 2283029); conditions: primary human endothelial cells (HUVEC); actives raise or lower the signal
How it was run: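 HUVEC, 3C conditions; compound 24 h; thrombomodulin by ELISA; bidirectional curve fit vs DMSO baseline; parallel SRB total-protein staining for cytotoxicity.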

[16] = read-out: Urokinase-type plasminogen activator receptor (uPAR), PLAUR (gene 5329); experiment: BSK_4H_uPAR: BioMAP Diversity Plus: 4H Assay for Urokinase-type plasminogen activator receptor (uPAR) Biomarker Activity (AID 2283030); conditions: primary human endothelial cells (HUVEC); actives raise or lower the signal
How it was run: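 Primary human umbilical vein endothelial cells were exposed to chemical for 24 h before cell-surface uPAR was quantified by ELISA. Activity was fitted bidirectionally against the DMSO negative control baseline.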

[17] = molecular target: human Retinoid X Receptor beta (RXRb), RXRB (gene 6257) (UniProt P28702); experiment: ATG_RXRb_TRANS: Attagene TRANS-FACTORIAL HepG2 Assay for human Retinoid X Receptor beta (RXRb) (AID 2283013; active = hit-call score of the fitted dose curve at least 0.9, where 1 is the maximum)
Chain of human Retinoid X Receptor beta (RXRb), RXRB (gene 6257) (P28702 whole entry, looked up, the tested form may be a part): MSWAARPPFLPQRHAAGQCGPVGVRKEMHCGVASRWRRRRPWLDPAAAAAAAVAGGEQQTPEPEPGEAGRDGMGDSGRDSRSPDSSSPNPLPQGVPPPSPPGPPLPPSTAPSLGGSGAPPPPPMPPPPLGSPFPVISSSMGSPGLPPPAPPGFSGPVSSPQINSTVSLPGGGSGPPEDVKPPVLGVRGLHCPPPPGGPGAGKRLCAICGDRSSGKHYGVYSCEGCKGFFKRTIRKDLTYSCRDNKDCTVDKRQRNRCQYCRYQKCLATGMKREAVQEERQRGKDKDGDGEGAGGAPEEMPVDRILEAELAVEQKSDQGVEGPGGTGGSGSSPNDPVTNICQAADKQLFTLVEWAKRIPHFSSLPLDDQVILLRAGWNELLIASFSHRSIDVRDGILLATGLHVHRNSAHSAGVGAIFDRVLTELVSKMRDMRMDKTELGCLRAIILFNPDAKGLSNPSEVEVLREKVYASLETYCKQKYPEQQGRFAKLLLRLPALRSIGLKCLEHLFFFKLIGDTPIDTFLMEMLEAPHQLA
How it was run: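 Read-out: reporter mRNA induction via RT-PCR plus capillary electrophoresis fluorescence, analysed as signal increase relative to DMSO. Cells were human HepG2, transiently transfected with GAL4-UAS reporter constructs and chimeric receptor-Gal4 fusions, dosed for 24 h.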

[18] = read-out: Monokine induced gamma interferon (MIG), CXCL9 (gene 4283); experiment: BSK_3C_MIG: BioMAP Diversity Plus: 3C Assay for Monokine induced gamma interferon (MIG) Biomarker Activity (AID 2283021); conditions: primary human endothelial cells (HUVEC); actives raise or lower the signal
How it was run: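 HUVEC, 3C system; 24 h chemical exposure; MIG by ELISA; bidirectional fit vs DMSO baseline.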

[19] = BSK_3C_SRB: Viability Assessment in the BioMAP Diversity Plus: 3C Assay (AID 2283023); conditions: primary human endothelial cells (HUVEC);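 note: fitted both ways against DMSO so a hit may be signal rise or drop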
How it was run: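 Primary human umbilical vein endothelial cells in the 3C system were read 24 h after compound dosing. Total protein was stained with 0.1% sulforhodamine B after 10% TCA fixation and read at 560 nm, with bidirectional fitting against DMSO as baseline.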

Measured: AC50

Chain of E-selectin (Homo sapiens) (P16581 whole entry, looked up): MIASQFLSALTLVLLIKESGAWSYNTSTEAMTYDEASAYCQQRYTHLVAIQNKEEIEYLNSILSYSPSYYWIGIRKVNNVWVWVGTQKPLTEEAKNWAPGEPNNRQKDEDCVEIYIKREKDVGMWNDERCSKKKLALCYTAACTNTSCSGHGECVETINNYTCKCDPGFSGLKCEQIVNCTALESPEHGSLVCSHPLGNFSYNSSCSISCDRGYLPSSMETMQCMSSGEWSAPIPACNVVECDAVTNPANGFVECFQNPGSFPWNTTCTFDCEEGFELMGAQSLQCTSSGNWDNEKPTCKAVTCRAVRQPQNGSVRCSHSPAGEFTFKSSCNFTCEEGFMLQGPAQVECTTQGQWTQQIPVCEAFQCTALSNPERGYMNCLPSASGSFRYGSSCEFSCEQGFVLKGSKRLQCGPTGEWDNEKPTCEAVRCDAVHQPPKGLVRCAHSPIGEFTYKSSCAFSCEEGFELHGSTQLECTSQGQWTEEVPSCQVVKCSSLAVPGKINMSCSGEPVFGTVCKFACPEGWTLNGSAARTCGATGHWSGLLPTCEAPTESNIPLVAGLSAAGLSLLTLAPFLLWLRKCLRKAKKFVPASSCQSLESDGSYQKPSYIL

CCOC(=O)COC(=O)c1cc(Oc2ccc(C(F)(F)F)cc2Cl)ccc1[N+](=O)[O-]
inactive: [1] | [2]

COc1ccc(CCN2CCC(Nc3nc4ccccc4n3Cc3ccc(F)cc3)CC2)cc1
inactive: [1] | [2] | [4] | [9] | [10] | [12] | [14] | [15]
active: [3] 5 µM | [5] 3.54 µM | [6] 0.992 µM | [7] 6.77 µM | [8] 2.66 µM | [11] 0.743 µM | [13] 2.49 µM | [16] 0.992 µM

C=CC(C)(O)CCC=C(C)C (stereo not drawn)
inactive: [1] | [17] | [3] | [4] | [5] | [6] | [7] | [8] | [18] | [10] | [12] | [13] | [14] | [15] | [16]

Cc1ccc(C)o1
inactive: [1] | [17] | [9]

CCCCN(CCCC)C(=O)N(CCCC)CCCC
active: [3] 6.65 µM | [4] 8.05 µM | [5] 8.46 µM | [6] 6.41 µM | [7] 6.8 µM | [8] 4.98 µM | [10] 20 µM | [11] 2.98 µM | [12] 12.2 µM | [13] 8.59 µM | [14] 7.45 µM | [16] 7.82 µM
inactive: [1] | [2] | [9] | [15]

O=C1CCCC=CCCCCCCCCCC1
inactive: [9]
active: [1] 24.4 µM | [17] 12.1 µM

CC1(C)C2=CCCC(C)(C)[C@]23CC[C@H]1C3
inactive: [1] | [17] | [4] | [6] | [10] | [13] | [14] | [15] | [16]
active: [3] 32.8 µM | [5] 30.4 µM | [7] 29.1 µM | [8] 20 µM | [11] 37.4 µM | [12] 20 µM

CN(C)C(=O)Nc1ccc(Oc2ccc(Cl)cc2)cc1
inactive: [1] | [2] | [7] | [8] | [10] | [11] | [12] | [13] | [14] | [15] | [16]
active: [3] 20 µM | [4] 3.97 µM | [5] 3.97 µM | [6] 12.1 µM

CCCCCC(C=O)=Cc1ccccc1
inactive: [1] | [4] | [14] | [15]
active: [17] 73.8 µM | [3] 35.2 µM | [5] 31.5 µM | [6] 27.8 µM | [7] 36.6 µM | [8] 28.8 µM | [19] 33.1 µM | [10] 0.096 µM | [11] 37.8 µM | [12] 32.7 µM | [13] 34.1 µM | [16] 36.5 µM

CC=Cc1ccc(OCC)c(O)c1
inactive: [18] | [19]

CCNCCO
inactive: [2]

C=C(C)C(=O)OCC(CC)(COC(=O)C(=C)C)COC(=O)C(=C)C
inactive: [4] | [5] | [6] | [8] | [18] | [10] | [11] | [12] | [14] | [15] | [16]
active: [3] 26.3 µM | [7] 19.7 µM | [13] 9.41 µM

CCC(C)=O
inactive: [2]

CC1(C)O[C@@H]2[C@@H](CO[C@@]3(COS(N)(=O)=O)OC(C)(C)O[C@@H]23)O1
inactive: [2]

CCC1(c2ccccc2)C(=O)NCNC1=O
inactive: [9]

Cc1occc(=O)c1OC(=O)C(C)C
inactive: [2]

NCC1CCCC(CN)C1 (stereo not drawn)
inactive: [2]

CCC(C)S (stereo not drawn)
inactive: [17] | [9]

CCOC(=O)[C@@H](C)Oc1ccc(Oc2nc3ccc(Cl)cc3o2)cc1
inactive: [17] | [2] | [9]

CCCCCCCC/C=C\CCCCCCCC(=O)OCC
inactive: [17] | [9]

C#CC(C)N(C)C(=O)Nc1ccc(Cl)cc1 (stereo not drawn)
inactive: [17] | [2] | [9]
